Inconclusive results are not listed. The source made the active and inactive calls. Unless noted, the call rests on the fitted dose curve; in most records, active means well fitted curve in the direction sought with a large enough effect; inconclusive means small, poorly fitted or top-dose-only effect, or another doubt; inactive means no such curve, though single readings can be large; an effect the other way counts as inactive or inconclusive.
What was measured:
[1] = target: Estrogen receptor (Homo sapiens) (UniProt P03372); assay: qHTS assay for small molecule antagonists of estrogen receptor alpha signaling (AID 588513; active means well fitted curve in the direction sought with a large enough effect in the signal ratio, with a control signal flat, not every such curve was filed as active; the % refers to the signal ratio; further: on the % scale 0 is the no-effect control and ±100 the full control effect)
Procedure, shortened: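 Antagonist mode: inhibition of 0.5 nM 17-beta-estradiol-driven beta-lactamase reporter in HEK 293 ER-alpha-UAS-bla cells, 18 h at 37C, CCF4 readout after 2 h at RT. Normalised to estradiol and DMSO; titration fitted to Hill.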

[2] = target: Estrogen receptor (Homo sapiens) (UniProt P03372); assay: qHTS assay for small molecule agonists of estrogen receptor alpha signaling (AID 588514; calls by dose curve;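 further: 0% = vehicle only and 100% = reference agonist; nearly all actives have a fitted effect of over 70% in size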)
Procedure, shortened: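 Read-out: CCF4 fluorescence from a beta-lactamase reporter in ER-alpha-UAS-bla HEK 293 cells after 18 hrs of compound exposure at 37 C. Normalized to 20 nM 17-beta-estradiol (100%) and DMSO (0%).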

[3] = target: Glucocorticoid receptor (Homo sapiens) (UniProt P04150); assay: qHTS assay for small molecule agonists of glucocorticoid receptor signaling (AID 588532; active means well fitted curve in the direction sought with a large enough effect in the signal ratio, with a control signal flat; the % refers to the signal ratio;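 further: 100% = dexamethasone at 0.1 µM and 0% = DMSO only wells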); settings: HeLa MMTV-bla, beta-lactamase ratio, agonist, 18 h; stronger effect = higher value; percent of dexamethasone control, DMSO zero
Procedure, shortened: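 HeLa GRE-bla reporter cells; 18 h compound exposure at 37 C; 2 h CCF4 loading at room temperature; fluorescence at 460 and 530 nm; EC50 by Hill equation.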

[4] = qHTS assay for small molecule antagonists of peroxisome proliferator-activated receptor delta signaling (AID 588535); settings: HEK293T PPARd-UAS-bla, beta-lactamase FRET ratio, 18 h; 460 nm channel;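 further: cells co-treated with a PPAR-delta agonist as stimulator during compound exposure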
Procedure, shortened: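 Beta-lactamase reporter read-out (405 nm excitation, 460/530 nm emission) after CCF4 loading for 2 hrs at RT. HEK293T PPAR-delta-UAS-bla cells, 2% charcoal/dextran FBS, compounds for 18 hrs at 37 C. Hill fit gave IC50 and efficacy.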

[5] = target: Peroxisome proliferator-activated receptor gamma (Homo sapiens) (UniProt P37231); assay: qHTS assay for small molecule agonists of peroxisome proliferator-activated receptor gamma signaling (AID 588536; active means well fitted curve in the direction sought with a large enough effect in the signal ratio, with a control signal flat, not every such curve was filed as active; the % refers to the signal ratio;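 further: 0% = DMSO basal wells and 100% = rosiglitazone at 2 µM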)
Procedure, shortened: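 This is an agonist-mode beta-lactamase reporter assay in HEK293 PPAR-gamma-UAS-bla cells with 1% charcoal/dextran FBS. Compound titrations ran 16 h at 37 C before CCF4 detection. EC50 and efficacy are Hill fits scaled to 2 uM rosiglitazone (100%) and DMSO basal.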

[6] = target: Vitamin D3 receptor (Homo sapiens) (UniProt P11473); assay: qHTS assay for small molecule antagonists of vitamin D receptor signaling (AID 588541; calls by dose curve;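 further: receptor activated by calcitriol during compound treatment; series mostly up to about 77 µM; on the % scale 0 is the no-effect control and ±100 the full control effect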)
Procedure, shortened: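 VDR-UAS-bla HEK293T cells in 2% charcoal-stripped FBS were stimulated with 1-alpha,25-dihydroxyvitamin D3 (3 nM final) plus compound for 16 h at 37 C. The beta-lactamase CCF4 readout was normalized to 50 nM agonist and DMSO, and Hill fits gave IC50.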

[7] = qHTS assay for small molecule agonists of retinoid X receptor alpha signaling (AID 588544; calls by dose curve;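 on activation: 0% = DMSO basal wells and 100% = reference agonist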); settings: HEK293T RXRa-UAS-bla, beta-lactamase reporter, 18 h; 530 nm emission
[8] = target: Retinoic acid receptor RXR-alpha (Homo sapiens) (UniProt P19793); assay: as above
[9] = target: Thyroid hormone receptor beta (Homo sapiens) (UniProt P10828); assay: qHTS assay for small molecule agonists of thyroid hormone receptor beta signaling (AID 588545; calls by dose curve)
Procedure, shortened: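 Agonist-mode beta-lactamase reporter assay, HEK 293 cells, 2% charcoal/dextran FBS; cells plated 4 hrs, compound 18 hrs at 37 C, CCF4 2 hrs RT. Normalized to 10 nM T3 (100%) and DMSO (0%); Hill fit gives EC50, efficacy.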

[10] = qHTS assay for small molecule antagonists of retinoid X receptor alpha signaling (AID 588546; active means well fitted inhibition curve with a large enough effect in the signal ratio, with a control signal flat, not every such curve was filed as active; the % refers to the signal ratio;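 further: cells stimulated with 9-cis-retinoic acid as agonist; on the % scale 0 is the no-effect control and ±100 the full control effect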); settings: HEK293T RXRa-UAS-bla, beta-lactamase ratio, antagonist mode; measured here: W530 green channel, cytotoxicity proxy
Procedure, shortened: (§1)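 Beta-lactamase reporter inhibition, read as CCF4 fluorescence ratio (ex 405, em 460/530 nm) after 2 h at RT. HEK293T UAS-bla cells, 2500/well, were stimulated with 9-cis-RA at 500 or 100 nM final alongside test compound for 18 h at 37 C.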

[11] = target: Retinoic acid receptor RXR-alpha (Homo sapiens) (UniProt P19793); assay: as above; settings: HEK293T RXRa-UAS-bla, beta-lactamase ratio, antagonist mode
Procedure, shortened: as §1

[12] = target: Thyroid hormone receptor beta (Homo sapiens) (UniProt P10828); assay: qHTS assay for small molecule antagonists of thyroid hormone receptor beta signaling (AID 588547; active means well fitted inhibition curve with a large enough effect in the signal ratio, with a control signal flat, not every such curve was filed as active; the % refers to the signal ratio;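 further: cells stimulated with 0.4 nM T3 agonist during compound exposure; series mostly up to about 77 µM; on the % scale 0 is the no-effect control and ±100 the full control effect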); settings: TR-UAS-bla HEK293, beta-lactamase ratio, antagonist mode, 18 h
Procedure, shortened: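 TR-UAS-bla GripTite HEK293 cells in 2% charcoal/dextran FBS medium; compounds 0.59 nM to 92 uM with T3 at 0.4nM final, 18 h at 37 C. Beta-lactamase read by CCF4 fluorescence (460/530 nm); Hill fits gave IC50 and efficacy.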

[13] = qHTS assay for small molecule activators of the nuclear factor-kappa B (NF-kB) signaling pathway (AID 651749; active means well fitted activation curve with a large enough effect in the signal ratio; the % refers to the signal ratio; further: series mostly up to about 77 µM; % of control where 0% means no effect); settings: NF-kB-bla ME-180 cells, beta-lactamase FRET ratio, 16 h; activation: stronger effect = higher value
Procedure, shortened: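 NF-kB-bla ME-180 cells, 2,000/well; 23 nL compound or DMSO pinned; 16 hr, 37C/5% CO2; beta-lactamase FRET read-out.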

[14] = qHTS assay for environmental chemicals that activate the Aryl hydrocarbon Receptor (AhR) signaling pathway (AID 651777); settings: 1A2-DRE human hepatoma cells, luciferase, 24 h; activation: stronger effect = higher value; further: % of control where 0% means no effect; nearly all actives have a fitted effect of over 15% in size
Procedure, shortened: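 Concentration–response screening used 1,200 1A2-DRE cells per well, 24 hr compound exposure (37 C, 5% CO2), and One-Glo luminescence as the AhR-driven CYP1A2 reporter signal.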

[15] = target: Peroxisome proliferator-activated receptor alpha (Homo sapiens) (UniProt Q07869); assay: qHTS assay for small molecule agonists of the peroxisome proliferator-activated receptor alpha (PPARalpha) signaling pathway (AID 651778); settings: PathHunter PPARalpha complementation, chemiluminescence, 6 h; max response: stronger effect = higher value; further: % of control where 0% means no effect
Procedure, shortened: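 Enzyme-fragment complementation assay in which ligand-bound PPARalpha translocates and forms an active enzyme that generates chemiluminescence. Cells were plated overnight, exposed to compound for 6 hr at 37 C, and then given detection reagent for 60 min at room temperature.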

[16] = qHTS assay for cell viability of HEK293 cells (AID 743288); settings: ATP luminescence (CellTiter-Glo), 18 h; max response: stronger effect = lower value; further: on the % scale 0 is the no-effect control and ±100 the full control effect; nearly all actives have a fitted effect of over 50% in size
Procedure, shortened: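 Readout is luciferase-coupled ATP content (CellTiter-Glo luminescence, 30 min room temperature) as a measure of metabolically competent cells. Parental HEK293 cells were plated 5 h or more before compound addition, then treated 18 h at 37 C.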

[17] = qHTS assay for cell viability of the p53RE-bla HCT-116 cell line (AID 743292); further: on the % scale 0 is the no-effect control and ±100 the full control effect; nearly all actives have a fitted effect of over 55% in size
Procedure, shortened: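 Compound-exposed HCT-116 (p53RE-bla) cells, 4,000 per well, were kept 16 h at 37 C following a 5 h preincubation. Cell number was estimated from total ATP by CellTiter-Glo luminescence read after 30 min at room temperature.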

[18] = target: Nuclear receptor subfamily 1 group I member 2 (Rattus norvegicus) (UniProt Q9R1A7); assay: qHTS assay for small molecule activators of the rat pregnane X receptor (rPXR) signaling pathway (AID 651751; call rule not given here; further: 0% is about no effect); settings: rPXR reporter cells, luciferase (One-Glo), 24 h
[19] = qHTS assay for small molecule agonists of the antioxidant response element (ARE) signaling pathway measured by Nrf2-dependant transcriptional activity - cell viability counter screen (AID 720653; active means well fitted curve in the direction sought with a large enough effect in the repeat runs; an effect the other way counts as inactive or inconclusive; further: on the % scale 0 is the no-effect control and ±100 the full control effect); settings: ARE-bla HepG2 viability, CellTiter-Glo ATP luminescence, 16 h; max response: stronger effect = lower value
Procedure, shortened: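 ARE-bla HepG2 cells treated with compounds for 16 h at 37C; this counter screen measures viability as intracellular ATP by CellTiter-Glo luminescence after 30 min at room temperature.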

[20] = qHTS assay for small molecule activators of the human pregnane X receptor (PXR) signaling pathway (AID 720659; call rule not given here; further: 0% is about no effect)

Chain of Peroxisome proliferator-activated receptor gamma (Homo sapiens) (P37231 whole entry, looked up): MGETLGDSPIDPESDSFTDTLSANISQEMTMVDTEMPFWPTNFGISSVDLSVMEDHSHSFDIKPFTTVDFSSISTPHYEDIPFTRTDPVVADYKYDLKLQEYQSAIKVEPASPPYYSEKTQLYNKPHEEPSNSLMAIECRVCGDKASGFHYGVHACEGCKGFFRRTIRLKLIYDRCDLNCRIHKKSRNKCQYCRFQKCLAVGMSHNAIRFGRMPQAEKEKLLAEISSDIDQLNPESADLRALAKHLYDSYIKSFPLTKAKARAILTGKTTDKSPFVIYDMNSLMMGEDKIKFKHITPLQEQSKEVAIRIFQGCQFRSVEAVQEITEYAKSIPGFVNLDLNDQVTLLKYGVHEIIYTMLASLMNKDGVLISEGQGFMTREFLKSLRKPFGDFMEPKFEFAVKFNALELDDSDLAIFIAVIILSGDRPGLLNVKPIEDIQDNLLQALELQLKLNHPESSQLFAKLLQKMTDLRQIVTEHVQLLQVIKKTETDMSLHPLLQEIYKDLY
Chain of Nuclear receptor subfamily 1 group I member 2 (Rattus norvegicus) (Q9R1A7 whole entry, looked up): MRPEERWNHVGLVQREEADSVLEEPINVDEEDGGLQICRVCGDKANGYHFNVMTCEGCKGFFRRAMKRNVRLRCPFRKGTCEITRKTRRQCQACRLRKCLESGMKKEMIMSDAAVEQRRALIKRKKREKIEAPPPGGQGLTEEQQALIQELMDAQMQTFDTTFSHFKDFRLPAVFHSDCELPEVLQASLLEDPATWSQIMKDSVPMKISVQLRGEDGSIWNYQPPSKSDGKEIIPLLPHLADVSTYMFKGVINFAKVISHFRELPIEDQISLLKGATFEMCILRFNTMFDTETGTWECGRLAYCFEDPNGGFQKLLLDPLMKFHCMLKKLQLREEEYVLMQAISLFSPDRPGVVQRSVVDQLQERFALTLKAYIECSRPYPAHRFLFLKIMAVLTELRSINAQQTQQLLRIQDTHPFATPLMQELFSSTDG
Chain of Glucocorticoid receptor (Homo sapiens) (P04150 whole entry, looked up): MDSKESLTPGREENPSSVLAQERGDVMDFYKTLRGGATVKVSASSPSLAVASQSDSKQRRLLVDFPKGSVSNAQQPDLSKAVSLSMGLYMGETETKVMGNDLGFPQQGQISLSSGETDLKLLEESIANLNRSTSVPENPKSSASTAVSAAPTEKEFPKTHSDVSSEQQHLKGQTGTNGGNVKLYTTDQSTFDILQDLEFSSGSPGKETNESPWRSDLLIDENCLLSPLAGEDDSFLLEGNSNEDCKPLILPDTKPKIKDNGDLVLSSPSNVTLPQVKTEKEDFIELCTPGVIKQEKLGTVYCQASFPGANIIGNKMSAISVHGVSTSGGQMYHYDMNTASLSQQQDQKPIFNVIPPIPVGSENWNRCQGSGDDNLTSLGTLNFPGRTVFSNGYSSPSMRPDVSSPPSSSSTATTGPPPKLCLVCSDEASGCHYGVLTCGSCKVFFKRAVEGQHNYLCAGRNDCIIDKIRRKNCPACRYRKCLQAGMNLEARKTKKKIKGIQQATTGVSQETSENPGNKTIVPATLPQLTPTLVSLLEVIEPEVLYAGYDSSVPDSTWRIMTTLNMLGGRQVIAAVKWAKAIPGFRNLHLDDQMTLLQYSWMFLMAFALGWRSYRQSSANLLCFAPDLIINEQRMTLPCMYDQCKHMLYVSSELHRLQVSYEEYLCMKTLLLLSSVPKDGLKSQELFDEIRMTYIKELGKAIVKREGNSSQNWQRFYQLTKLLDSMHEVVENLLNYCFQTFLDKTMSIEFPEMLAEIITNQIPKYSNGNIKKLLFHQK
Chain of Thyroid hormone receptor beta (Homo sapiens) (P10828 whole entry, looked up): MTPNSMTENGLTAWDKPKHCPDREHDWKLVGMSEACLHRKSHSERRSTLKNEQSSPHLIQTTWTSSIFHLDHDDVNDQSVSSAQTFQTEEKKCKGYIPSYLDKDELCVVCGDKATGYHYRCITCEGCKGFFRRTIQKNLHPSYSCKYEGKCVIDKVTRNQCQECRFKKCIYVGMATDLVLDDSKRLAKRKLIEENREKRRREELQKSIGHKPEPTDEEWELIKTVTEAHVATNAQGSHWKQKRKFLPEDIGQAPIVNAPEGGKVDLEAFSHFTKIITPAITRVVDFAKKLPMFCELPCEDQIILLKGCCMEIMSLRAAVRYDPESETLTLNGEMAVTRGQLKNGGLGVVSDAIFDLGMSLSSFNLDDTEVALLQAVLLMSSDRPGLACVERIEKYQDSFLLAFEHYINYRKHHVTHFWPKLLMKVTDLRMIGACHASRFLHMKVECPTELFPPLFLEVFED
Chain of Peroxisome proliferator-activated receptor alpha (Homo sapiens) (Q07869 whole entry, looked up, the tested form may be a part): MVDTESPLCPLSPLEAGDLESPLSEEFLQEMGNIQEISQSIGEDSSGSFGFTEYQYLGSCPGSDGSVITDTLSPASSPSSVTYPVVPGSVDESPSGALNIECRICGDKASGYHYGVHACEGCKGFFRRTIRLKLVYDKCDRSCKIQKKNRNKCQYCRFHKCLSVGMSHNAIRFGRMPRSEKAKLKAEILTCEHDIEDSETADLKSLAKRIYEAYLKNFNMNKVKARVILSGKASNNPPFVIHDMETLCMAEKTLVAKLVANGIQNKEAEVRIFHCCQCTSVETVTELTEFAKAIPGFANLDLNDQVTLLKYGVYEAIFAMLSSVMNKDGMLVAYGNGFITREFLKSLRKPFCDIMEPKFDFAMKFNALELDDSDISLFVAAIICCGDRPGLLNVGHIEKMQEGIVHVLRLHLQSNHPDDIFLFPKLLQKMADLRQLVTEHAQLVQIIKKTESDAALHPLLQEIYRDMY
Chain of Estrogen receptor (Homo sapiens) (P03372 whole entry, looked up): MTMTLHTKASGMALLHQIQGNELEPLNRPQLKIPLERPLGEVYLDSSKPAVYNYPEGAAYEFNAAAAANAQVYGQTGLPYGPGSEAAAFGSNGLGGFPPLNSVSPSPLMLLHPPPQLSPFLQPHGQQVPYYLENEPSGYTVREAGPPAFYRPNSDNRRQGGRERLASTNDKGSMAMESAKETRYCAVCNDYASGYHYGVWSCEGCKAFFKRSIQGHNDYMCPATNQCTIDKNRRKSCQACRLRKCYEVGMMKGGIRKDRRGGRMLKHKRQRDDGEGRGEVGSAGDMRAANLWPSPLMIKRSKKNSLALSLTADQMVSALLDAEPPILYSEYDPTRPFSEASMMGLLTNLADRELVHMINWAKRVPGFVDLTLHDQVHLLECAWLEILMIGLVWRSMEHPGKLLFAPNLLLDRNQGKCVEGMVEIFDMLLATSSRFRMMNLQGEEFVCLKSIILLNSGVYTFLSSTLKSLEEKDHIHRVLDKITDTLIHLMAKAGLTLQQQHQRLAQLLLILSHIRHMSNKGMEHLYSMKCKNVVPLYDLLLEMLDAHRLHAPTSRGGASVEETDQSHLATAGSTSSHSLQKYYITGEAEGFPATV
Chain of Vitamin D3 receptor (Homo sapiens) (P11473 whole entry, looked up): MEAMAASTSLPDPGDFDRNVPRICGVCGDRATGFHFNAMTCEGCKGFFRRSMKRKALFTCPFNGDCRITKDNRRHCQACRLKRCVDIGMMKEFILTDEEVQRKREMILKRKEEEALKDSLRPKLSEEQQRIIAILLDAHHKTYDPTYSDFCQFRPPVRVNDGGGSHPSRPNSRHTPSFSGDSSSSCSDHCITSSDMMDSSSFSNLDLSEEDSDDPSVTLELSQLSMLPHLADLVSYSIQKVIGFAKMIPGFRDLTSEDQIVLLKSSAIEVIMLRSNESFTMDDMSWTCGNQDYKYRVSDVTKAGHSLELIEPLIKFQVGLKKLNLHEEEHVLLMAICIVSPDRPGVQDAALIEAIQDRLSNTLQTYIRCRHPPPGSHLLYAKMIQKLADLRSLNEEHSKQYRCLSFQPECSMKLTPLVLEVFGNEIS
Chain of Retinoic acid receptor RXR-alpha (Homo sapiens) (P19793 whole entry, looked up): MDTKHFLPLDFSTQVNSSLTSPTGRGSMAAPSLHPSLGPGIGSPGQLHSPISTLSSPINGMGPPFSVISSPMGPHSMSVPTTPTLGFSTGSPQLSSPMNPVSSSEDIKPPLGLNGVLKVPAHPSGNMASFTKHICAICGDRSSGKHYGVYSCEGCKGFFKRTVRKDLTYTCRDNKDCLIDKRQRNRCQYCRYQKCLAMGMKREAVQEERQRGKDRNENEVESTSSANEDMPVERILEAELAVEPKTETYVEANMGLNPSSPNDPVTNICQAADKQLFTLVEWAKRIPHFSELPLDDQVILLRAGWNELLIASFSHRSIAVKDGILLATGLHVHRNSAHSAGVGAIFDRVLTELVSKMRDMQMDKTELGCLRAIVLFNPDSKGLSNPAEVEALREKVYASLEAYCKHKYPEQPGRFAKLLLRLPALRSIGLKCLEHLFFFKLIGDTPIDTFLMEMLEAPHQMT

Cc1ccc(C(=O)c2ccccc2)cc1
-13.1%: max response [4]
0.662%: max response [7]
9.26%: max response [10]
inactive: Potency [1] | Potency [2] | activation [3] 2.58% | outcome [5] | Potency [6] | Potency [8] | Potency [9] | max response [11] -15.9% | activity change % (negative = inhibition) [12] -19.1% | activation [13] 0.979% | activation [14] -0.234% | max response [15] -3.56% | max response [16] -2.28% | Potency [17] | max response [18] 3.11%

CCC/C(=N\OCC)C1=C(O)CC(O)(CC(C)S(=O)(=O)CC)CC1=O (stereo unspecified)
-16.2%: max response [7]
9.67%: max response [4]
inactive: Potency [1] | Potency [2] | activation [3] -6.04% | outcome [5] | Potency [6] | Potency [8] | Potency [9] | max response [11] 3.08% | activation [13] -2.79% | activation [14] 3.19% | max response [15] -0.0131% | max response [19] -10.1% | max response [16] -1.14% | Potency [17] | max response [18] 2.09% | outcome [20]
-7.24%: max response [10]

CCCCCCCCCc1ccccc1
1.13%: max response [4]
inactive: Potency [1] | Potency [2] | activation [3] -4.94% | outcome [5] | Potency [6] | Potency [8] | Potency [9] | max response [11] 2.35% | activity change % (negative = inhibition) [12] 0.977% | activation [13] -0.21% | activation [14] 0.637% | max response [15] -0.702% | max response [19] 4.47% | max response [16] 2.81% | Potency [17] | max response [18] 1.1% | outcome [20]
-10.2%: max response [10]
-8.55%: max response [7]

C=Cc1ccc(P(c2ccccc2)c2ccccc2)cc1
16.9%: max response [4]
-3.97%: max response [7]
inactive: Potency [1] | Potency [2] | activation [3] -2.27% | outcome [5] | Potency [6] | Potency [8] | Potency [9] | max response [11] 3.02% | activity change % (negative = inhibition) [12] 9.12% | activation [13] 0.802% | activation [14] 0.447% | max response [15] -0.0796% | max response [19] -10.4% | max response [16] -7.87% | Potency [17] | max response [18] 0.774% | outcome [20]
-0.204%: max response [10]

COC(=O)c1cccc(C)c1S(=O)(=O)NC(=O)Nc1nc(OCC(F)(F)F)nc(N(C)C)n1
inactive: Potency [1] | Potency [2] | activation [3] -2.8% | outcome [5] | Potency [6] | Potency [9] | max response [11] -20.9% | activity change % (negative = inhibition) [12] 11.3% | activation [13] 0.0138% | activation [14] 2.46% | max response [15] -1.42% | max response [19] -9.65% | max response [16] -5.64% | Potency [17] | max response [18] -6.52% | outcome [20]
78.8%: max response [4]
-7.48%: max response [10]

O=c1[nH]c(=O)c2[nH]cnc2[nH]1
-11.9%: max response [4]
inactive: Potency [1] | Potency [2] | activation [3] 3.26% | outcome [5] | Potency [6] | Potency [8] | max response [11] -1.52% | activity change % (negative = inhibition) [12] 11.6% | activation [13] -1.45% | activation [14] 0.87% | max response [15] -2.27% | max response [19] 0.287% | max response [16] -12.8% | Potency [17] | max response [18] 0.842% | outcome [20]
-13.2%: max response [7]
-4.54%: max response [10]

COC(=O)c1c(Cl)nn(C)c1S(=O)(=O)NC(=O)Nc1nc(OC)cc(OC)n1
-1.74%: max response [10]
-3.44%: max response [7]
inactive: Potency [1] | Potency [2] | activation [3] -2.96% | outcome [5] | Potency [8] | Potency [9] | max response [11] -14.3% | activity change % (negative = inhibition) [12] -5.79% | activation [13] -2.65% | activation [14] -1.75% | max response [15] 0.0687% | max response [19] -2.6% | max response [16] -3.18% | Potency [17] | max response [18] 1.48% | outcome [20]
-24.6%: max response [4]

O=C(O)c1ccc2c(c1)C(=O)OC2=O
-9.87%: max response [7]
inactive: Potency [1] | Potency [2] | activation [3] 1.9% | outcome [5] | Potency [6] | Potency [8] | Potency [9] | max response [11] -0.339% | activity change % (negative = inhibition) [12] 1.57% | activation [13] 0.891% | activation [14] 1.29% | max response [15] -0.399% | max response [19] -5.37% | max response [16] -7.11% | Potency [17] | max response [18] 0.711%
-2.35%: max response [10]

NN(c1ccccc1)c1ccccc1
-8.85%: max response [7]
-11.7%: max response [10]
inactive: Potency [1] | Potency [2] | activation [3] -3.55% | outcome [5] | Potency [6] | Potency [8] | Potency [9] | max response [11] -14.4% | activity change % (negative = inhibition) [12] 4.53% | activation [13] -2.86% | activation [14] 3.15% | max response [15] -1.16% | max response [19] -7.4% | max response [16] -10.4% | Potency [17] | max response [18] 1.92%
23.6%: max response [4]

CC(C)(C)C(O)/C(=C\c1ccc(Cl)cc1)n1cncn1 (stereo unspecified)
-0.493%: max response [10]
16.3%: max response [7]
inactive: Potency [1] | Potency [2] | activation [3] 0.903% | outcome [5] | Potency [6] | Potency [8] | Potency [9] | max response [11] -24.9% | activation [13] -1.6% | activation [14] 3.57% | max response [15] 6.34% | max response [19] -4.78% | max response [16] -13.5% | Potency [17]
-55.9%: max response [4]

CCCCCCCCCCCCCCN
-7.23%: max response [4]
-5.44%: max response [10]
-19.1%: max response [7]
inactive: Potency [1] | Potency [2] | activation [3] -4.59% | outcome [5] | Potency [6] | Potency [8] | Potency [9] | max response [11] -5.01% | activation [13] -1.74% | activation [14] -0.123% | max response [15] -1.81% | max response [19] 4.41% | max response [16] -3.28% | Potency [17] | max response [18] 1.71% | outcome [20]

Source: PubChem BioAssay (NCATS)
